Common to all, as to test: DAPPL (digital affinity profiling via proximity ligation, sequencing); 10 mM Tris-HCl pH 7.5, 50 mM NaCl, 1 mM DTT, 4% glycerol, room temperature, 30 min; GST-TFs on glutathione beads, 16-mer random dsDNA library, 0.1% formaldehyde crosslink after washing; high values mean tight binding
Common to all, as to conditions: protein: recombinant; tags: N-terminal GST; dsDNA, one strand shown

One test addresses T1, FLI1 (Homo sapiens, UniProt Q01543 1-452).
T1 sequence: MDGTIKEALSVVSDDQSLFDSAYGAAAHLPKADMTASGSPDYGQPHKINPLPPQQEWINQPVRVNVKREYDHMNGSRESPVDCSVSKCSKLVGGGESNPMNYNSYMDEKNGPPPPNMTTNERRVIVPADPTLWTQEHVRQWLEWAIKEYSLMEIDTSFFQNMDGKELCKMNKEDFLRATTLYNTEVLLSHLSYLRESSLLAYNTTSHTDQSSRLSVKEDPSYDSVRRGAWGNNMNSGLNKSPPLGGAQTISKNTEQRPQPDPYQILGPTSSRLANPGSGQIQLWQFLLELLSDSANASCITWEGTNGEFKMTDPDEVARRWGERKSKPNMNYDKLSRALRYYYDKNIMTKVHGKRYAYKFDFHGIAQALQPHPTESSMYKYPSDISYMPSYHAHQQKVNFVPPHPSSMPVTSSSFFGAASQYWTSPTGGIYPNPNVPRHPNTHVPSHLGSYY
In short, it runs like this:
(§1)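 Sequencing on an Illumina NextSeq500 followed washing, crosslinking with 0.1% formaldehyde, proximity ligation (BsaI/T4 ligase, 1 h, 37 °C) and PCR amplification of pools that had been incubated for 30 min at room temperature with 200 nmole of a random double-stranded 16-mer DNA library in Tris/NaCl/DTT/glycerol buffer. Each pool held DNA-barcoded human transcription factors, expressed in yeast as GST fusions and captured on glutathione beads, plus a tag-only sample. Binding signal is a hexamer's read frequency for a factor divided by its frequency in the tag-only sample.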

Another test addresses T2, ELK1 (Homo sapiens, UniProt P19419 1-428).
T2 sequence: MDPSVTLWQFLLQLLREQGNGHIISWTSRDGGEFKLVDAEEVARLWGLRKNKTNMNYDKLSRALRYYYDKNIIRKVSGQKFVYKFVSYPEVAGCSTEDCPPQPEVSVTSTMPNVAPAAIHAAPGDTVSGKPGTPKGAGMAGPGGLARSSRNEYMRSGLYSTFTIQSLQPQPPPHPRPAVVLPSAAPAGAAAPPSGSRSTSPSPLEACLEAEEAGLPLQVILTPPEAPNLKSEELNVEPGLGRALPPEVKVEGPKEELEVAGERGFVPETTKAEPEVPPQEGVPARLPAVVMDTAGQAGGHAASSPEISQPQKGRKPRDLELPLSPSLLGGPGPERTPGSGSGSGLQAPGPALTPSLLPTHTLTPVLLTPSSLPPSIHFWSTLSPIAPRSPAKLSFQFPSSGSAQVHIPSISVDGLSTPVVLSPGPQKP
In short, it runs like this: as §1

The next test has as its target T3, GABPA (Homo sapiens, UniProt Q06546 1-454).
T3 sequence: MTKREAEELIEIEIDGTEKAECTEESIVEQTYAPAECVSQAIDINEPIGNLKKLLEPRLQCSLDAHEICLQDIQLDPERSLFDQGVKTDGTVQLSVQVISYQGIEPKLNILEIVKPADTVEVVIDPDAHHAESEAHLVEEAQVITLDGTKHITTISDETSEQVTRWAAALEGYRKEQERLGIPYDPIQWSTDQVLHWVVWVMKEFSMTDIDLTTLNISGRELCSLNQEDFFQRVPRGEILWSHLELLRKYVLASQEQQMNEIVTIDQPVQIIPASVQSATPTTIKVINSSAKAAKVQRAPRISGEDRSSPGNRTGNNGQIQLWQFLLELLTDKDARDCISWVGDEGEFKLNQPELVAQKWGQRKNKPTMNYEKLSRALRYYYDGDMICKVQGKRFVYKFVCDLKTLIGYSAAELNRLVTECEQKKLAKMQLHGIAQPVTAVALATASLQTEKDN
The method, boiled down: as §1

A further test concerns the target T4, ERG (Homo sapiens, UniProt P11308 1-479).
T4 sequence: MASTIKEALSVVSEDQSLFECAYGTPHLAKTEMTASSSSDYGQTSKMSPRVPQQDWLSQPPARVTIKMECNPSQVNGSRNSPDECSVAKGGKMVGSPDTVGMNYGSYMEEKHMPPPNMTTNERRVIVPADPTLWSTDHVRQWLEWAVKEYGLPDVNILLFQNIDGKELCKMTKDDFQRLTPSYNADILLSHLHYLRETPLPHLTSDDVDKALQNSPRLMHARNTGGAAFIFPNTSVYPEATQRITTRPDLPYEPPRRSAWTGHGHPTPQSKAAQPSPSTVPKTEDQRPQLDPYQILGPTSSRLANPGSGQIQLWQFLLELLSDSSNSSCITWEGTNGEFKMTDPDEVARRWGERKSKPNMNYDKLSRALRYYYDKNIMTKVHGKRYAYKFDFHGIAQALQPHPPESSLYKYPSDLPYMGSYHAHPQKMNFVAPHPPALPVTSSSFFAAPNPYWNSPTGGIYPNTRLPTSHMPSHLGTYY
The method, boiled down:
as §1

Another test has as its target ELF1 (Homo sapiens, UniProt P32519 1-619). In short, it runs like this:
as §1

In another test the target is SPI1 (Homo sapiens, UniProt P17947 1-270). The method, boiled down:
as §1

The target of a further test is SPIB (Homo sapiens, UniProt Q01892 1-262). In short, it runs like this: as §1
Chain of SPIB (Q01892 whole entry): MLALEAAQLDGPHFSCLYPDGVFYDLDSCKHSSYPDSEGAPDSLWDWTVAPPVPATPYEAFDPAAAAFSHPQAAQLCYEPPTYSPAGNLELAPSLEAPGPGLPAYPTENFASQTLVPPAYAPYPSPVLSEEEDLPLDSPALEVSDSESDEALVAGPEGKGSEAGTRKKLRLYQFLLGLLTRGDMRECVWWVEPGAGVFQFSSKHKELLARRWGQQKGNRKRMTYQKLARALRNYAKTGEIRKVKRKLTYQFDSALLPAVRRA
A further test deals with T5, ELK3 (Homo sapiens, UniProt P41970 1-407).
T5 sequence: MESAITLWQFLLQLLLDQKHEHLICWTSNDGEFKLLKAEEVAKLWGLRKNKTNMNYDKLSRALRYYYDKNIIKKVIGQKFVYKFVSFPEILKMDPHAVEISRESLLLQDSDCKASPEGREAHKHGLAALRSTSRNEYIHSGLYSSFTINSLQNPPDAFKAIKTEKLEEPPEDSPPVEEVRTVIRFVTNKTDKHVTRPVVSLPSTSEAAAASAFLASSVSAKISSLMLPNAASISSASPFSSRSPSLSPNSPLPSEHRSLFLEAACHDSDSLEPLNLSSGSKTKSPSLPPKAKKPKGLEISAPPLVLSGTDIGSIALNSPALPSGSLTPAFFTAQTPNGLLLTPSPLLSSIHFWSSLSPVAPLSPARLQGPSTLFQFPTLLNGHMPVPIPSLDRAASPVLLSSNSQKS
In short, it runs like this:
as §1

The target in a further test is T6, FEV (Homo sapiens, UniProt Q99581 1-238).
T6 sequence: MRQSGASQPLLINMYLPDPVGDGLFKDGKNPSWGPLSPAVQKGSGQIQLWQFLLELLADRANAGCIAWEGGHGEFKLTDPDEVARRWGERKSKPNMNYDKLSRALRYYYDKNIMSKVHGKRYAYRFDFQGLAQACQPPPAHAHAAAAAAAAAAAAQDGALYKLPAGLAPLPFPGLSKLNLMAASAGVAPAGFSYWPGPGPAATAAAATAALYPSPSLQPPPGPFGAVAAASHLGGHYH
The method, boiled down:
as §1

Another test deals with ETV5 (Homo sapiens, UniProt P41161 1-510). In short, it runs like this: as §1
Chain of ETV5 (P41161 whole entry): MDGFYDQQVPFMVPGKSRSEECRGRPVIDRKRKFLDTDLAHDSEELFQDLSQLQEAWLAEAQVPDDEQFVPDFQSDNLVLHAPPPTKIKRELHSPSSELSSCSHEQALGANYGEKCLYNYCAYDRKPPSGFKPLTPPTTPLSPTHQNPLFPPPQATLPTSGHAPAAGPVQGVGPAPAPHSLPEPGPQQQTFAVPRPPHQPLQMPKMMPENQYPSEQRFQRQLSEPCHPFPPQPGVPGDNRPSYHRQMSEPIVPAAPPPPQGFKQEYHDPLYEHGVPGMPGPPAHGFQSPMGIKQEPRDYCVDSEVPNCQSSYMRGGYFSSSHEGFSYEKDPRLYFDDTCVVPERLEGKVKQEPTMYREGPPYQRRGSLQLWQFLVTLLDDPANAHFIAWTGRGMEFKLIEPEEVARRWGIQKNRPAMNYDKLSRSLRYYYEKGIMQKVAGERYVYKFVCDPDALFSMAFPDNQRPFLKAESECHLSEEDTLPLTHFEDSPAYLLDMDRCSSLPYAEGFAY
Another test has as its target T7, SPIC (Homo sapiens, UniProt Q8N5J4 1-248).
T7 sequence: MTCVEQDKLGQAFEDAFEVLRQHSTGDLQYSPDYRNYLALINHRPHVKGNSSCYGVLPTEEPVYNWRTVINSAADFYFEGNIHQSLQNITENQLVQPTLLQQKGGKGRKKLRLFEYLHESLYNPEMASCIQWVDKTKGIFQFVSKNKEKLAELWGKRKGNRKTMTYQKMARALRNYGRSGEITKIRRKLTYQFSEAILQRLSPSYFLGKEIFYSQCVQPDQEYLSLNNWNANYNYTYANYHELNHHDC
In short, it runs like this:
as §1

In a further test the target is ELF4 (Homo sapiens, UniProt Q99607 1-663). The method, boiled down:
as §1

The target of a further test is T8, ELK4 (Homo sapiens, UniProt P28324-2 1-405).
T8 sequence: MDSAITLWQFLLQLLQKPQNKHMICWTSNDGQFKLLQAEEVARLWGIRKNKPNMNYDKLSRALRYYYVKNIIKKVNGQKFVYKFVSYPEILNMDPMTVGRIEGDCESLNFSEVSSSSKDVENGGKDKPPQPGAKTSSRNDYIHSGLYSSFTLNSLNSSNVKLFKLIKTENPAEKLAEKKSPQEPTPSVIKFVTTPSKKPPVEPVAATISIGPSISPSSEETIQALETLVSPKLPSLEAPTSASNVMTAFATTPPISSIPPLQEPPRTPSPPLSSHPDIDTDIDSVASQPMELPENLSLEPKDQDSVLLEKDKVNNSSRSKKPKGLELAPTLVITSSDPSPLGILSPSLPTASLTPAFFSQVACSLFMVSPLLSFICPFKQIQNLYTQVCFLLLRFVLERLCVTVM
In short, it runs like this:
as §1

The target of the next test is T9, ETV2 (Homo sapiens, UniProt O00321 1-342).
T9 sequence: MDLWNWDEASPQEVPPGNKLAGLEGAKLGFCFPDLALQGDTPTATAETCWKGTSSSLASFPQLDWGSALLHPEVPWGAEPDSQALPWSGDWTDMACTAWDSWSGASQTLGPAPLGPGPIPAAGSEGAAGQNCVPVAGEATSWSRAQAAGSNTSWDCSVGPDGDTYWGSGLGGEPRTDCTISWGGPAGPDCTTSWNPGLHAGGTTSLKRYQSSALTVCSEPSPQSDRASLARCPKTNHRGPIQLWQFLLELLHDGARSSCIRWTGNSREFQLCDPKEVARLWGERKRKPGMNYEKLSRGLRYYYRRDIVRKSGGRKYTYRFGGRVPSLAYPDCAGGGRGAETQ
In short, it runs like this:
as §1

The target of another test is T10, ELF3 (Homo sapiens, UniProt P78545 1-371).
T10 sequence: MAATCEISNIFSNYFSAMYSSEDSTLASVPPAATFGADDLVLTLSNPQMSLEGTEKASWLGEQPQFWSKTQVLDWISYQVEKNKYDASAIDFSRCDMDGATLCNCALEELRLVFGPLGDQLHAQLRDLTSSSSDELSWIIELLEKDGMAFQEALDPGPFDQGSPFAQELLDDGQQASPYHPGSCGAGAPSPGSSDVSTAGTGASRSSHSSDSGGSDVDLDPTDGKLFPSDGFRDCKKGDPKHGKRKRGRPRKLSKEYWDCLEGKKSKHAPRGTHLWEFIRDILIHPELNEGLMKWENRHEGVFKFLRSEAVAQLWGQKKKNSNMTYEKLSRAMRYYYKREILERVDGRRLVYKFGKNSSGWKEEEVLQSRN
In short, it runs like this: as §1

The target in the next test is ETV1 (Homo sapiens, UniProt P50549 1-477). In short, it runs like this:
as §1

In a further test the target is T11, EHF (Homo sapiens, UniProt Q9NZC4 1-300).
T11 sequence: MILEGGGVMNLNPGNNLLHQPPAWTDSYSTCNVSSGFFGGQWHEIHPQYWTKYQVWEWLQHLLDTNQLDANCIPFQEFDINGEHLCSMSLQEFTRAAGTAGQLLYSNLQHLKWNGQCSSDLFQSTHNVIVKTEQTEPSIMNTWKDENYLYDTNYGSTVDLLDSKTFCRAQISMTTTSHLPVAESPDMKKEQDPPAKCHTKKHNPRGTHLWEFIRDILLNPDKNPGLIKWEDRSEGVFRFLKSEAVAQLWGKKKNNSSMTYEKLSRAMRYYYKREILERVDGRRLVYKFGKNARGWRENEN
In short, it runs like this:
as §1

Chain of ETV1 (P50549 whole entry): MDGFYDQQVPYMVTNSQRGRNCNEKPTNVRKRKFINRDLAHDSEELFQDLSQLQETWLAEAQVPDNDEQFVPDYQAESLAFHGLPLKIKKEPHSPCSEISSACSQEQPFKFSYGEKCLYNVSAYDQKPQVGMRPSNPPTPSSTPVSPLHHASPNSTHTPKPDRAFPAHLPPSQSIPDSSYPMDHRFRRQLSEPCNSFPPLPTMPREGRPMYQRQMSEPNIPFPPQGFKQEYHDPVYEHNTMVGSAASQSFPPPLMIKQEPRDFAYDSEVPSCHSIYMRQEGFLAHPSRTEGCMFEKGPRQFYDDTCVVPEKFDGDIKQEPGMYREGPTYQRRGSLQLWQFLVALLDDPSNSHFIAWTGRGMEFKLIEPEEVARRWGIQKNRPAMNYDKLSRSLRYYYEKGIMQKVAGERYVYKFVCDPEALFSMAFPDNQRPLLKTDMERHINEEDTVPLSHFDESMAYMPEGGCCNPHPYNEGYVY
Chain of ELF1 (P32519 whole entry): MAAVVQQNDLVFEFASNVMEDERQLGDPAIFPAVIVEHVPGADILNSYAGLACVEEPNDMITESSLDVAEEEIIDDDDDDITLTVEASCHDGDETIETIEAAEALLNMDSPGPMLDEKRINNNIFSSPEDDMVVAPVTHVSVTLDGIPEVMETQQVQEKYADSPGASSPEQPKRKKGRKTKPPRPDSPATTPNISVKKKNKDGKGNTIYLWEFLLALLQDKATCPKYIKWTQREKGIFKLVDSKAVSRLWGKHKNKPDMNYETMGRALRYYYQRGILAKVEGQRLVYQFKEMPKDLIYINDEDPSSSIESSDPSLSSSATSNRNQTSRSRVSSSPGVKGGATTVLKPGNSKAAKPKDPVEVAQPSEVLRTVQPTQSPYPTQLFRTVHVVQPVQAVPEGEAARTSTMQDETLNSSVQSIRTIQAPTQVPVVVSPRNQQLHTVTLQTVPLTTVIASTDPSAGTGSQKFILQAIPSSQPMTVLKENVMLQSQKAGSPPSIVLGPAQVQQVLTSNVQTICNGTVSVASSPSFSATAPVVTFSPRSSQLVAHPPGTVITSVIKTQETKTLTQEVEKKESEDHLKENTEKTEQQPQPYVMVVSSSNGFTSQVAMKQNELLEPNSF
Chain of ELF4 (Q99607 whole entry): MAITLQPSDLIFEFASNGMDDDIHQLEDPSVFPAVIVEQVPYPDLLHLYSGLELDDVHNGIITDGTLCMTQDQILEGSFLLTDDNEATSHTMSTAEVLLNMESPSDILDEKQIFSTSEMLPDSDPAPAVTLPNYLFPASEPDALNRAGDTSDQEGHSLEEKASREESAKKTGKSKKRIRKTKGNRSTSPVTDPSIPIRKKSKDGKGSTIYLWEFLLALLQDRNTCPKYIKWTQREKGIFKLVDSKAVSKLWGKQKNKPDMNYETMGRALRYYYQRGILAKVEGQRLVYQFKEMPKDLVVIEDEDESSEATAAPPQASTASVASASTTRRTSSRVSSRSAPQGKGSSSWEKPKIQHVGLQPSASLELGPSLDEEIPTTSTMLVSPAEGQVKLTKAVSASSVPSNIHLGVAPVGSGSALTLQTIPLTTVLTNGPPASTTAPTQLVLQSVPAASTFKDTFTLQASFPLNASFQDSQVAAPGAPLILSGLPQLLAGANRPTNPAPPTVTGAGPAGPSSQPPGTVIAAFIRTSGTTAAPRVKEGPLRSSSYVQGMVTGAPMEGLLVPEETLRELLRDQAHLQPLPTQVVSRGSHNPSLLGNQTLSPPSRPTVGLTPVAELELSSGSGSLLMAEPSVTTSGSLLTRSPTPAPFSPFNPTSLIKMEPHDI

Consider GGTTCA, for which the binding signal with FLI1 was 1.14 fold enrichment (6-mer frequency, TF over GST control); with ELK1 it was 1.04 fold enrichment (6-mer frequency, TF over GST control); with GABPA it was 1.11 fold enrichment (6-mer frequency, TF over GST control); with ERG it was 1.03 fold enrichment (6-mer frequency, TF over GST control); with ELF1, 1.07 fold enrichment (6-mer frequency, TF over GST control); with SPI1, 1.02 fold enrichment (6-mer frequency, TF over GST control). The binding signal with SPIB is 1.04 fold enrichment (6-mer frequency, TF over GST control); with ELK3, 1.03 fold enrichment (6-mer frequency, TF over GST control); with FEV, 1.1 fold enrichment (6-mer frequency, TF over GST control); with ETV5, 1.03 fold enrichment (6-mer frequency, TF over GST control); with SPIC it was 1.14 fold enrichment (6-mer frequency, TF over GST control); with ELF4, 1.08 fold enrichment (6-mer frequency, TF over GST control). The binding signal with ELK4 was 1.14 fold enrichment (6-mer frequency, TF over GST control); in the test with ETV2 it was 1.14 fold enrichment (6-mer frequency, TF over GST control); with ELF3 it was 1.07 fold enrichment (6-mer frequency, TF over GST control); with ETV1 it was 1.07 fold enrichment (6-mer frequency, TF over GST control).
For the sequence AACGCC, the binding signal with FLI1 is 1.07 fold enrichment (6-mer frequency, TF over GST control); with ELK1, 1.1 fold enrichment (6-mer frequency, TF over GST control); with GABPA, 1.08 fold enrichment (6-mer frequency, TF over GST control); in the test with ERG it was 1.06 fold enrichment (6-mer frequency, TF over GST control); with ELF1, 1.09 fold enrichment (6-mer frequency, TF over GST control); with EHF, 1.15 fold enrichment (6-mer frequency, TF over GST control). For the same sequence, the binding signal with SPI1 was 1.06 fold enrichment (6-mer frequency, TF over GST control); in the test with SPIB, 1.11 fold enrichment (6-mer frequency, TF over GST control); in the test with FEV, 1.11 fold enrichment (6-mer frequency, TF over GST control); with ETV5, 1.07 fold enrichment (6-mer frequency, TF over GST control); with SPIC, 1.03 fold enrichment (6-mer frequency, TF over GST control); with ELF4, 1.15 fold enrichment (6-mer frequency, TF over GST control). Further, the binding signal with ELK4 was 1.2 fold enrichment (6-mer frequency, TF over GST control); in the test with ETV2, 1.08 fold enrichment (6-mer frequency, TF over GST control); with ELF3, 1.08 fold enrichment (6-mer frequency, TF over GST control); in the test with ETV1, 1.1 fold enrichment (6-mer frequency, TF over GST control).

The values above are taken from publication PMC7862700, “An all-to-all approach to the identification of sequence-specific readers for epigenetic DNA modifications on cytosine”.
